In PubChem BioAssay (NCI) one finds growth data, which are given here for 16 molecules.

About 83,000 compounds went through this panel and 20% of them were active in at least one assay; those are over-represented in the sample as a whole.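 Interpretation: 100, growth as untreated; towards 0, rising growth inhibition; 0, no net growth; 0 to -100, cell death. Compounds scoring below 10 were considered active.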 Values without a mark were called inactive. The source made the active and inactive calls.

What all share (assay): NCI-60 one-dose screen, 48 h (100 = growth as untreated, 0 = no growth, -100 = all killed)
Details in all cases: 10 µM unless noted

Experiment [1] relates to T-47D breast.
In experiment [2] the test system is BT-549 breast.
Experiment [3] deals with MDA-MB-435 melanoma.
Experiment [4] has as its system SW-620 colon.
The test system of experiment [5] is MCF7 breast.
Experiment [6] has as its system HCT-116 colon.
The test system of experiment [7] is HCC-2998 colon.
Experiment [8] relates to KM12 colon.

Regarding `O=c1ssc(Cl)c1-c1ccccc1`, the growth in experiment [1] is 95.7%; in experiment [2], 114%; in experiment [3], 98.4%; in experiment [4], 95.2%; in experiment [5] it was 89.3%; in experiment [6], 93.5%. In addition, the growth in experiment [7] was 104%; in experiment [8] it was 113%.

Take `Cc1ccc2nc(C)c(-c3nnc(SCc4ccc(C#N)cc4)o3)n2c1`: the growth in experiment [1] was 89.3%; in experiment [2], 85.8%; in experiment [3], 101%; in experiment [4] it was 105%; in experiment [5], 77.8%; in experiment [6], 91.8%. Moreover, the growth in experiment [7] is 108%; in experiment [8], 106%.

Consider `CCOC(=O)c1c(/C=C/C(=O)O)nc2ccccc2c1/C=C/c1ccccc1`, for which the growth in experiment [1] is 36.4%; in experiment [2] it was 19.1%; in experiment [3], 21.6%; in experiment [4] it was 30.1%; in experiment [5], 30.2%; in experiment [6], 22.4%. For the same molecule, the growth was 35.1% in experiment [7] and 19.7% in experiment [8].

With `CC/C=C\CCC/C=C1/C(=O)C=C[C@@H]1C/C=C\CCCC(=O)O`, the growth in experiment [1] was 55.3%; in experiment [2], 32.3%; in experiment [3], 5.08% (active); in experiment [4], 9.71% (active); in experiment [5], 20.2%; in experiment [6] it was -30.2% (active). Moreover, the growth in experiment [7] was 68.2%; in experiment [8], 32%.

Consider `Cc1cc(NCc2cc(Nc3ccnc4cc(Cl)ccc34)ccc2F)nc(N2CCOCC2)n1`, for which the growth in experiment [1] is -54.8% (active); in experiment [2], 75.3%; in experiment [3], -18.4% (active); in experiment [4], 32.5%; in experiment [5] it was 6.18% (active); in experiment [6], 2.23% (active). In addition, the growth in experiment [7] is 55.8%; in experiment [8], 44%.

For the molecule `COc1ccc2occ(C3=C(c4c[nH]c5ccccc45)C(=O)N(O)C3=O)c2c1`, the growth is 76.1% in experiment [1]; 84.2% in experiment [2]; 96.3% in experiment [3]; 89.2% in experiment [4]; 82.5% in experiment [5]; 90.7% in experiment [6]. The figures for the growth in experiment [7] and in experiment [8] were 112% and 91.1%, respectively.

As to `C=C1C(=O)O[C@H]2[C@H]1CC/C(CNC(=O)/C=C/c1ccc(Cl)cc1Cl)=C\CC[C@@]1(C)O[C@@H]21`, the growth in experiment [1] is -61.2% (active); in experiment [2] it was -53.1% (active); in experiment [3], 4.95% (active); in experiment [4], -51.6% (active); in experiment [5] it was -59.9% (active); in experiment [6], -73.9% (active). The growth in experiment [7] is -93.3% (active); in experiment [8], 20%.

On to `O=C1/C(=C/c2ccc(Br)cc2)C=C(c2ccccc2)N1CCc1ccccc1`, for which the growth is 50.5% in experiment [1]; 74.5% in experiment [2]; 63.2% in experiment [3]; 70.2% in experiment [4]; 55.2% in experiment [5]; 22.7% in experiment [6]. In addition, the values for the growth in experiment [7] and in experiment [8] were 70.1% and 87.9%, respectively.

Consider `CCOc1ccccc1-n1c(CN2CCN(C(=O)COc3ccc(CNCCCCCCN4C5CCCC4CC(OC(=O)Nc4cc(C)ccc4OC)C5)cc3)CC2)nc2ccccc2c1=O` (stereo not drawn), for which the growth is -66.8% (active) in experiment [1]; -90.8% (active) in experiment [2]; -97% (active) in experiment [3]; -86.8% (active) in experiment [4]; -78.3% (active) in experiment [5]; -91.5% (active) in experiment [6]. For the same molecule, the growth in experiment [7] is -87.7% (active); in experiment [8] it was -87.2% (active).

Regarding `Cc1cc(Cl)ccc1Nc1nc(C(F)(F)F)ccc1C(=O)N/N=C/c1ccc(N(C)C)cc1`, the growth in experiment [1] was 37%; in experiment [2], 34.9%; in experiment [3], 43.7%; in experiment [4], 15.9%; in experiment [5] it was 10.1%; in experiment [6] it was 19.4%. The figures for the growth in experiment [7] and in experiment [8] were -37.3% (active) and 26.9%, respectively.

Take `COc1cc(/C=C/C(=O)c2c(C)nc3ccccc3c2C)ccc1OCCCN1CCN(C(=O)c2ccco2)CC1`: the growth is 67.7% in experiment [1]; 86.3% in experiment [2]; 61.6% in experiment [3]; 68.3% in experiment [4]; 75.4% in experiment [5]; 76.6% in experiment [6]. For the same molecule, the growth is 46.5% in experiment [7] and 98% in experiment [8].

`Cc1ccc2c(c1)Sc1c(ccc3ccccc13)N2`: the growth in experiment [1] was 47.2%; in experiment [2], 81.2%; in experiment [3], 81.6%; in experiment [4], 73.7%; in experiment [5], 56.5%; in experiment [6], 29.1%. In addition, the growth is 67.6% in experiment [7] and 55.1% in experiment [8].

Take `COc1ccc(NC(=O)c2nc(-c3cc(OC)c(OC)c(OC)c3)n(-c3cccc4ccccc34)n2)cc1OC`: the growth is 50.3% in experiment [1]; 46.3% in experiment [2]; 47.4% in experiment [3]; 61.5% in experiment [4]; 26.2% in experiment [5]; 25.9% in experiment [6]. The growth is 47.4% in experiment [7] and 41.3% in experiment [8].

As for `CCN1C(=O)N(CC)C2C1NN=c1s/c(=C\c3cccs3)c(=O)n12` (stereo not drawn), the growth in experiment [1] was 60.6%; in experiment [2], 19.8%; in experiment [3], -31.8% (active); in experiment [4], 20.9%; in experiment [5], 19.9%; in experiment [6] it was 15.4%. The growth in experiment [7] is 21%; in experiment [8], 19.8%.

For `O=[N+]([O-])c1ccc(C2CC(c3ccccc3)=Nc3ccccc3S2)cc1` (stereo not drawn), the growth in experiment [1] was 70.9%; in experiment [2], 95%; in experiment [3] it was 103%; in experiment [4] it was 79.4%; in experiment [5], 32.6%; in experiment [6], 36.2%. Also, the growth in experiment [7] was 103%; in experiment [8], 73.6%.

Turning to `CNC(=O)c1cc(Oc2ccc3nc(Nc4ccc(Cl)c(C(F)(F)F)c4)ccc3c2)ccn1`, the growth is 43.5% in experiment [1]; 83.1% in experiment [2]; 52.3% in experiment [3]; 104% in experiment [4]; 42.7% in experiment [5]; 45.1% in experiment [6]. Besides, the results for the growth in experiment [7] and in experiment [8] were 65.5% and 52.7%, respectively.
